{"source": "PubChem BioAssay (NCI)", "note": "The panel holds about 79,000 compounds, 15% with a hit somewhere; the sample as a whole holds those more often. Values without a mark were called inactive. Calls of active or inactive are those of the source. No stated cut-off is given here; in the data, active means growth inhibition above about 70%; inactive means the rest.", "data": [{"assay": "NCI Yeast Anticancer Drug Screen. Data for the sgs1 mgt1 strain (AID 161);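 further: 0% = growth of cultures given vehicle only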", "conditions": "S. cerevisiae sgs1 mgt1 strain, at 50.0 µM, hits give high values", "how_it_was_run": "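Test agents were incubated with a DNA-repair-mutant yeast strain. Growth was then read and compared against vehicle-treated controls.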", "units": {"growth inhibition": "%"}, "values": [{"smiles": "CCCCCCC1OCC(C)([N+](=O)[O-])CO1", "note": "(stereo not drawn)", "growth inhibition": -1.1}, {"smiles": "COc1ccccc1NC(=O)C1=C(C)NC(C)=C(C(=O)Nc2ccccc2OC)C1c1ccccc1Cl", "growth inhibition": 3.85}, {"smiles": "Cc1ccc(-n2cc(-c3ccc(Cl)cc3)c3c(NNC(=S)NCc4ccccc4)ncnc32)cc1", "growth inhibition": 52.5}, {"smiles": "Cc1cc(C)c2c(ccc3ccccc32)n1", "growth inhibition": -23.4}, {"smiles": "C=C(C)S(=O)(=O)c1ccc(C)cc1", "growth inhibition": -5.7}, {"smiles": "CCCCN=NNc1cn(C2OC(CO)C(O)C2O)c(=O)[nH]c1=O", "note": "(stereo not drawn)", "growth inhibition": 4.85}, {"smiles": "CC(C)CCOC(=O)C(C)(O)C(Cl)c1ccccc1", "note": "(stereo not drawn)", "growth inhibition": -13.2}, {"smiles": "CCCNC(=S)N/N=C\\C(C)=N\\Nc1ccc(Cl)cc1", "growth inhibition": 3.15}, {"smiles": "[Br][Pt+2][Br].[NH-]c1ccc(F)cc1.[NH-]c1ccc(F)cc1", "growth inhibition": 5.4}, {"smiles": "C(=N\\c1oc(-c2ccccc2)nc1SCc1ccccc1)/c1ccccc1", "growth inhibition": 23.1}, {"smiles": "CCN(CC)C(=O)C1CCCCN1", "note": "(stereo not drawn)", "growth inhibition": 3.1}, {"smiles": "O=[N+]([O-])c1ccc(C=NC23CC4CC(CC(C4)C2)C3)cc1", "growth inhibition": -0.35}, {"smiles": "O=C(O)CC(NC(=O)OCc1ccccc1)C(=O)OCc1ccccc1", "note": "(stereo not drawn)", "growth inhibition": -12.3}, {"smiles": "O=C(Nc1ccc(S(=O)(=O)N2CCCCC2)cc1)OC1CCCCCC1", "growth inhibition": -8.5}, {"smiles": "NCCNc1nc(NCCN)nc(N(CCN)CCN)n1", "growth inhibition": 7.6}, {"smiles": "CC1CC(C)CN(S(=O)(=O)c2cc(Cl)c(Oc3ccc([N+](=O)[O-])cc3Cl)c(Cl)c2)C1", "note": "(stereo not drawn)", "growth inhibition": 3.75}, {"smiles": "O=C1CCCCCCCCC1=O", "growth inhibition": -11.3}, {"smiles": "O=CC(CO)CC(C=O)n1cnc2c(=O)[nH]cnc21", "note": "(stereo not drawn)", "growth inhibition": -15.2}, {"smiles": "O=C(NNC(=O)C(Oc1ccccc1)c1ccccc1)C(Cl)Cl", "note": "(stereo not drawn)", "growth inhibition": 0.55}, {"smiles": "Nc1ccc(C2=Nc3ccccc3SC(c3ccccc3O)C2)cc1", "note": "(stereo not drawn)", "growth inhibition": 11.5}, {"smiles": "CC(C(=O)c1ccccc1)C(=O)c1ccccc1", "growth inhibition": -7.9}, {"smiles": "CC(=O)Nc1ccc(S(=O)(=O)N/N=c2/sc3ccccc3n2C)cc1N", "growth inhibition": -3.8}, {"smiles": "CCOC(=O)C(/C=N\\C(=S)Nc1ccc(OCC)cc1)=C(/O)c1ccccc1", "growth inhibition": -26.6}]}, {"assay": "NCI Yeast Anticancer Drug Screen. Data for the cln2 rad14 strain (AID 165);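 further: 0% = growth equal to vehicle treated cultures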", "conditions": "S. cerevisiae cln2 rad14 strain, at 50.0 µM, hits give high values", "how_it_was_run": "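Each compound was tested on cln2 rad14 yeast. Inhibition of growth was calculated against vehicle-exposed controls.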", "values": [{"smiles": "Cc1ccc2c(c1)C1(OC(=O)c3ccccc31)c1ccc(F)cc1O2", "note": "(stereo not drawn)", "growth inhibition": "36.8%"}, {"smiles": "CCCCCCCSCC(O)COC(c1ccccc1)(c1ccccc1)c1ccccc1", "note": "(stereo not drawn)", "growth inhibition": "-20%"}, {"smiles": "COc1c(C)cc2c(C(C)C)c(O)c(O)c(C=O)c2c1O", "growth inhibition": "79% (active)"}, {"smiles": "O=C1CSC(=S)N1c1ccco1", "growth inhibition": "20.7%"}, {"smiles": "Nc1nc(Cl)cc(Nc2cc(Cl)cc(Cl)c2)n1", "growth inhibition": "63.7%"}, {"smiles": "CC(C)C(=NNC(N)=O)C(C)C", "growth inhibition": "-3.7%"}, {"smiles": "NC(Cc1cccs1)C(=O)O", "note": "(stereo not drawn)", "growth inhibition": "-43%"}, {"smiles": "Cc1cc(N(CCC#N)CCC#N)ccc1/C(N=Nc1ccc([N+](=O)[O-])cc1)=N\\NC(=O)c1cc(Cl)ccc1O", "growth inhibition": "6.85%"}, {"smiles": "Cc1ccc(C)c(NC(=O)C(=O)CC(=O)c2cccc3ccccc23)c1", "growth inhibition": "17.1%"}, {"smiles": "CCc1nc(N)nc(N)c1-c1ccc(N(CC)Cc2ccccc2)c([N+](=O)[O-])c1", "growth inhibition": "7.5%"}, {"smiles": "Cc1nc2ccc(N)cc2[nH]c1=O", "growth inhibition": "14.5%"}, {"smiles": "CCOC(=O)CNC(=O)C(Cc1ccccc1)NC(=O)CNC(=O)OCc1ccccc1", "note": "(stereo not drawn)", "growth inhibition": "20.4%"}, {"smiles": "Oc1c(Cl)cc(N=Cc2ccc(N(CCCCl)CCCCl)cc2)cc1Cl", "growth inhibition": "92% (active)"}, {"smiles": "O=C1OC(=O)C2C3C=CC(C4C=C(C5CC5)C43)C12", "note": "(stereo not drawn)", "growth inhibition": "-22.9%"}, {"smiles": "Cc1ccc(N=C(N)NC#N)cc1", "growth inhibition": "16.6%"}, {"smiles": "COCCCN1C(=O)C2c3[nH]c4ccccc4c3C3CCC(C(C)(C)C)CC3C2C1=O", "note": "(stereo not drawn)", "growth inhibition": "45.4%"}, {"smiles": "CC(=O)N1CN=C2Sc3ccccc3N2C1", "growth inhibition": "-16%"}, {"smiles": "CCCCCCC1OCC(C)([N+](=O)[O-])CO1", "note": "(stereo not drawn)", "growth inhibition": "-28.8%"}, {"smiles": "COc1ccccc1NC(=O)C1=C(C)NC(C)=C(C(=O)Nc2ccccc2OC)C1c1ccccc1Cl", "growth inhibition": "17.9%"}, {"smiles": "Cc1ccc(-n2cc(-c3ccc(Cl)cc3)c3c(NNC(=S)NCc4ccccc4)ncnc32)cc1", "growth inhibition": "32.4%"}, {"smiles": "Cc1cc(C)c2c(ccc3ccccc32)n1", "growth inhibition": "-5.75%"}, {"smiles": "C=C(C)S(=O)(=O)c1ccc(C)cc1", "growth inhibition": "-15.3%"}, {"smiles": "CCCCN=NNc1cn(C2OC(CO)C(O)C2O)c(=O)[nH]c1=O", "note": "(stereo not drawn)", "growth inhibition": "13.3%"}, {"smiles": "CC(C)CCOC(=O)C(C)(O)C(Cl)c1ccccc1", "note": "(stereo not drawn)", "growth inhibition": "1.35%"}, {"smiles": "CCCNC(=S)N/N=C\\C(C)=N\\Nc1ccc(Cl)cc1", "growth inhibition": "36%"}, {"smiles": "[Br][Pt+2][Br].[NH-]c1ccc(F)cc1.[NH-]c1ccc(F)cc1", "growth inhibition": "-8.3%"}, {"smiles": "C(=N\\c1oc(-c2ccccc2)nc1SCc1ccccc1)/c1ccccc1", "growth inhibition": "-19.8%"}, {"smiles": "CCN(CC)C(=O)C1CCCCN1", "note": "(stereo not drawn)", "growth inhibition": "-43.2%"}, {"smiles": "O=[N+]([O-])c1ccc(C=NC23CC4CC(CC(C4)C2)C3)cc1", "growth inhibition": "14.2%"}, {"smiles": "O=C(O)CC(NC(=O)OCc1ccccc1)C(=O)OCc1ccccc1", "note": "(stereo not drawn)", "growth inhibition": "-16.6%"}, {"smiles": "O=C(Nc1ccc(S(=O)(=O)N2CCCCC2)cc1)OC1CCCCCC1", "growth inhibition": "14.5%"}, {"smiles": "NCCNc1nc(NCCN)nc(N(CCN)CCN)n1", "growth inhibition": "9%"}, {"smiles": "CC1CC(C)CN(S(=O)(=O)c2cc(Cl)c(Oc3ccc([N+](=O)[O-])cc3Cl)c(Cl)c2)C1", "note": "(stereo not drawn)", "growth inhibition": "34.4%"}, {"smiles": "O=C1CCCCCCCCC1=O", "growth inhibition": "-4.05%"}, {"smiles": "O=CC(CO)CC(C=O)n1cnc2c(=O)[nH]cnc21", "note": "(stereo not drawn)", "growth inhibition": "2.55%"}, {"smiles": "O=C(NNC(=O)C(Oc1ccccc1)c1ccccc1)C(Cl)Cl", "note": "(stereo not drawn)", "growth inhibition": "-2.45%"}, {"smiles": "Nc1ccc(C2=Nc3ccccc3SC(c3ccccc3O)C2)cc1", "note": "(stereo not drawn)", "growth inhibition": "19%"}, {"smiles": "CC(C(=O)c1ccccc1)C(=O)c1ccccc1", "growth inhibition": "-9.95%"}, {"smiles": "CC(=O)Nc1ccc(S(=O)(=O)N/N=c2/sc3ccccc3n2C)cc1N", "growth inhibition": "15.2%"}, {"smiles": "CCOC(=O)C(/C=N\\C(=S)Nc1ccc(OCC)cc1)=C(/O)c1ccccc1", "growth inhibition": "-14.8%"}]}]}
